Reference: the supplement of paper PMC8371130
Where a name gives a salt, the structure may show the parent alone.

System: HL-1
Assay: relative cell viability (CellTiter-Glo) vs DMSO control (% of DMSO control); higher = more viable cells
Procedure, shortened: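 One day after HL-1 mouse atrial cardiomyocytes were plated (1000 cells per well, 384-well plates) with compounds at 40, 200, 1000 or 5000 nM in 0.01% DMSO, they were transferred to a hypoxic workstation at 1% O2. After 48 h there, the cells were reoxygenated for 24 h in a normal incubator, and comparison cells stayed in normoxia throughout the same time. Cell viability was quantified with CellTiter-Glo luminescence and normalised to vehicle-treated control cells.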

[1] = oxygen condition: hypoxia 48 h (1% O2) + reoxygenation 24 h, 40 nM
[2] = oxygen condition: hypoxia 48 h (1% O2) + reoxygenation 24 h, 200 nM
[3] = oxygen condition: hypoxia 48 h (1% O2) + reoxygenation 24 h, 1000 nM
[4] = oxygen condition: hypoxia 48 h (1% O2) + reoxygenation 24 h, 5000 nM
[5] = oxygen condition: normoxia 72 h, 40 nM
[6] = oxygen condition: normoxia 72 h, 200 nM
[7] = oxygen condition: normoxia 72 h, 1000 nM
[8] = oxygen condition: normoxia 72 h, 5000 nM

Structure (SMILES)	relative cell viability [1]	relative cell viability [2]	relative cell viability [3]	relative cell viability [4]	relative cell viability [5]	relative cell viability [6]	relative cell viability [7]	relative cell viability [8]
CC(C)N(CCNC(=O)CN1CCCC1=O)C(C)C [Pramiracetam]	104	103	106	112	98.6	104	107	111
CC(=O)O[C@H]1C[C@@H]2CC[C@@H]3[C@H](CC[C@@]4(C)[C@H]3C[C@H]([N+]3(C)CCCCC3)[C@@H]4OC(C)=O)[C@@]2(C)C[C@@H]1[N+]1(C)CCCCC1 [Pancuronium]	103	101	102	109	101	105	108	101
O=C(O)c1nn(Cc2ccc(Cl)cc2Cl)c2ccccc12 [Lonidamine]	104	105	109	111	111	102	122	112
CNC1CC(N)C(O)C(OC2OC(CO)C(O)C3OC4(OC(C(N)CO)C(O)C(O)C4O)OC23)C1O (centres undefined) [Hygromycin B]	108	102	107	110	104	106	110	106
O=C1CC[C@@]2(O)[C@H]3Cc4ccc(O)c5c4[C@@]2(CCN3CC2CC2)[C@H]1O5 [Naltrexone HCl]	102	106	99.6	108	107	106	113	110
CC(=O)O[C@@]12CO[C@@H]1C[C@H](O)[C@@]1(C)C(=O)[C@H](O)C3=C(C)[C@@H](O)C[C@@](O)([C@@H](OC(=O)c4ccccc4)[C@H]21)C3(C)C	86.6	102	105	113	105	105	103	124
CN(C)C(=O)Oc1cccc([N+](C)(C)C)c1 [Neostigmine bromide]	106	100	97.4	113	101	105	103	109
COc1ccc(C(CN(C)C)C2(O)CCCCC2)cc1 (centres undefined) [Venlafaxine]	97.2	96.1	101	102	102	96.1	99.5	108
CC(O)(CS(=O)(=O)c1ccc(F)cc1)C(=O)Nc1ccc(C#N)c(C(F)(F)F)c1 (centres undefined) [Bicalutamide]	106	107	107	104	106	111	110	107
CCC1(c2cccc(O)c2)CCCCN(C)C1 (centres undefined) [Meptazinol HCl]	97.8	103	103	109	97.7	98.3	102	108
C#C[C@]1(O)C=C[C@H]2[C@@H]3CCC4=CC(=O)CC[C@@H]4[C@H]3CC[C@@]21CC [Gestodene]	102	100	109	107	111	103	105	106
CC[C@@H](C(N)=O)N1CCCC1=O [Levetiracetam]	113	109	118	113	109	113	116	117
CNC(=O)Oc1ccc2c(c1)[C@]1(C)CCN(C)[C@@H]1N2C [Physostigmine Salicylate]	89.5	84.3	69.5	41.9	84.3	84.1	64.7	48.8
CN1c2ccccc2C(NCCCCCCC(=O)O)c2ccc(Cl)cc2S1(=O)=O (centres undefined) [Tianeptine sodium]	106	105	108	106	98.8	103	104	110
CCOC(=O)c1cncn1[C@H](C)c1ccccc1 [Etomidate]	101	107	118	115	104	109	104	109
CCC1(c2ccc(N)cc2)CCC(=O)NC1=O (centres undefined) [Aminoglutethimide]	104	99.3	89.1	72.3	99.4	93.8	92.1	66.7
Cc1cccc([C@H](C)c2c[nH]cn2)c1C [Dexmedetomidine]	112	105	106	107	107	104	118	116
C[C@]12CCC(=O)C=C1C=C[C@@H]1[C@@H]2CC[C@@]2(C)[C@H]1CC[C@@]2(O)CCC(=O)O [Potassium Canrenoate]	100	96.7	97.6	103	101	98.6	94.2	108
CCCN1C[C@H](CSC)C[C@@H]2c3cccc4[nH]cc(c34)C[C@H]21 [Pergolide mesylate]	103	100	106	109	105	102	110	120
O=C(O[C@H]1C[C@H]2CC[C@@H](C1)[N+]21CCCC1)C(O)(c1ccccc1)c1ccccc1 [Trospium chloride]	95	98.6	90.1	105	103	95.1	95.8	101
CC[N+]1(C)CCCC(OC(=O)C(O)(c2ccccc2)c2ccccc2)C1 (centres undefined) [Pipenzolate Bromide]	101	98.3	102	105	100	111	101	116
C/C=C(\C)C(=O)N[C@@H](c1ccccc1)[C@@H](O)C(=O)O[C@H]1C[C@@]2(O)[C@@H](OC(=O)c3ccccc3)[C@@H]3[C@]4(OC(C)=O)CO[C@@H]4C[C@H](O)[C@@]3(C)C(=O)[C@H](OC(C)=O)C(=C1C)C2(C)C [Cephalomannine]	24.9	28	23.6	28	21.5	21.7	20.2	25.3
CN1C(=O)COc2c(C(=O)NC3CN4CCC3CC4)cc(Cl)cc21 (centres undefined) [Azasetron HCl]	98.7	97.9	105	106	94.8	98.3	110	107
Cc1cccc(C)c1NC1=NCCCS1 [Xylazine HCl]	99.5	101	103	107	106	98.1	102	105
C[C@]12CC[C@H]3[C@@H](CC[C@@]45O[C@@H]4C(O)=C(C#N)C[C@]35C)[C@@H]1CC[C@@H]2O [Trilostane]	101	104	108	107	113	116	102	108
O=C(O[C@H]1C[N+]2(CCCOc3ccccc3)CCC1CC2)C(O)(c1cccs1)c1cccs1 [Aclidinium Bromide]	104	108	108	110	103	115	106	121
CCN(C)C(=O)Oc1cccc([C@H](C)N(C)C)c1 [Rivastigmine tartrate]	105	102	110	109	99.9	106	108	105
CC[C@@]1(O)C(=O)OCc2c1cc1n(c2=O)Cc2cc3ccccc3nc2-1 [Camptothecin]	104	103	93.9	37.7	104	105	89.7	35.6
